This note sets out measurements from PubChem BioAssay (NCATS).

What all share (assay): qHTS profiling for inhibitors of Plasmodium falciparum proliferation (AID 504749); note: nearly all actives have a fitted effect of over 60% in size
Settings in all cases: P. falciparum in erythrocytes, SYBR Green DNA, 72 h; series mostly up to 28.7 µM

In one experiment the test system is CP269. In outline: (§1)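 SYBR Green fluorescence of parasite DNA, read after lysis and overnight dark incubation, measured growth over 72 h in erythrocyte culture at 0.3% parasitemia and 2.5% hematocrit. Data normalised to DMSO and 0.29 uM artemisinin, with plate-drift correction.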
For a further experiment, the system named is CP286. In outline:
as §1

A further experiment deals with CP291. In outline: as §1
A further experiment relates to CP297. A digest of the protocol:
as §1

A further experiment relates to CP305. In outline:
as §1

The next experiment deals with CP315. A digest of the protocol: as §1
Another experiment deals with CP325. A digest of the protocol:
as §1

A further experiment concerns CP329. A digest of the protocol: as §1
The next experiment relates to DFO2036. In outline:
as §1

A further experiment relates to DIV14. A digest of the protocol: as §1
The test system of a further experiment is DIV30. A digest of the protocol:
as §1

The subject of a further experiment is Dd2. In outline:
as §1

A further experiment relates to ECU. A digest of the protocol: as §1
For another experiment, the system named is FAB9. A digest of the protocol: as §1
A further experiment deals with GB4. A digest of the protocol: as §1
The next experiment relates to HB3. In outline: as §1
For the next experiment, the system named is ICS. A digest of the protocol: as §1
Another experiment relates to JCK. In outline:
as §1

A further experiment concerns CP335. A digest of the protocol:
as §1

Another experiment has as its system DIV17. In outline:
as §1

Records with an inconclusive call do not appear. Active and inactive are the calls of the source. Calls come from the whole dose curve; as a rule, active = well fitted inhibition curve with a large enough effect; inconclusive = small, poorly fitted or top-dose-only effect; inactive = flat fitted curve, though single readings scatter.
Potency is the fitted concentration of half-maximal effect.

As to `CC[C@H](C)C(=O)O[C@H]1C[C@@H](C)C=C2C=C[C@H](C)[C@H](CC[C@@H]3C[C@@H](O)CC(=O)O3)[C@H]21`, the Potency entry in the experiment with CP269, in the experiment on CP286, in the experiment with CP291, with CP297, in the experiment on CP305 and with CP315 was “inactive” throughout. The Potency entry in the experiment on CP325, in the experiment with CP329, with DFO2036, with DIV14, with DIV30 and with Dd2 was “inactive” throughout. For the same molecule, the Potency entry in the experiment with ECU, in the experiment with FAB9, with GB4, in the experiment on HB3, in the experiment on ICS and with JCK was “inactive” each time.
As to `Cn1nnc2c(C(N)=O)ncn2c1=O`, the Potency entry in the experiment with CP269, in the experiment with CP286, with CP291, in the experiment with CP297, in the experiment on CP305 and in the experiment on CP315 was “inactive” in each case. In addition, the Potency result in the experiment on CP325, with CP329, in the experiment with CP335, in the experiment with DFO2036, in the experiment with DIV17 and with DIV30 was “inactive” in each case. Further, the Potency entry in the experiment on Dd2, with ECU, in the experiment on FAB9, in the experiment with GB4, in the experiment with HB3 and in the experiment on ICS was “inactive” in each case. The Potency result with JCK was “inactive”.
As to `CC(C)Cn1cnc2c(N)nc3ccccc3c21`, the Potency result with CP269, in the experiment with CP286, with CP291, in the experiment on CP297, with CP305 and in the experiment with CP315 was “inactive” in each case. The Potency entry in the experiment with CP325, in the experiment on CP329, with CP335, in the experiment with DFO2036, in the experiment with DIV14 and with DIV17 was “inactive” throughout. Moreover, the Potency entry in the experiment with DIV30, with Dd2, in the experiment with ECU, with FAB9, in the experiment with GB4 and in the experiment with ICS was “inactive” in each case. For the same molecule, the Potency entry in the experiment on JCK was “inactive”.
Consider `CC(=O)Oc1ccccc1C(=O)Nc1ncc([N+](=O)[O-])s1`, for which the Potency entry in the experiment with CP269, with CP291, in the experiment with CP297, with CP305, in the experiment with CP315 and with CP325 was “inactive” throughout. The Potency result in the experiment with CP329, in the experiment with DFO2036, with DIV30, in the experiment with ECU, in the experiment with FAB9 and in the experiment on JCK was “inactive” throughout. For the same molecule, the Potency was 12.6 µM (active) with CP286, 13.5 µM (active) in the experiment with DIV14, 12 µM (active) in the experiment on DIV17 and 11.2 µM (active) with ICS.
Turning to `O=S(=O)(O)CCS`, the Potency result in the experiment on CP269, in the experiment on CP286, in the experiment with CP291, in the experiment on CP297, in the experiment on CP305 and in the experiment with CP315 was “inactive” throughout. Besides, the Potency result in the experiment with CP325, in the experiment with CP329, in the experiment with CP335, in the experiment on DFO2036, with DIV14 and with DIV17 was “inactive” in each case. Besides, the Potency entry in the experiment with DIV30, with Dd2, in the experiment with ECU, in the experiment on FAB9, in the experiment on GB4 and in the experiment with HB3 was “inactive” throughout. Further, the Potency entry in the experiment with ICS and in the experiment on JCK was “inactive” in each case.
With `CN(C)CCc1c[nH]c2ccc(CS(=O)(=O)N3CCCC3)cc12`, the Potency result in the experiment with CP269, with CP286, with CP291, in the experiment with CP297, in the experiment on CP305 and in the experiment on CP315 was “inactive” each time. In addition, the Potency entry with CP325, in the experiment with CP329, with DFO2036, in the experiment with DIV14, with DIV17 and in the experiment with DIV30 was “inactive” each time. The Potency result in the experiment on Dd2, in the experiment with ECU, with FAB9, with GB4, with HB3 and in the experiment on ICS was “inactive” throughout. For the same molecule, the Potency entry with JCK is “inactive”.
For `CNS(=O)(=O)Cc1ccc2[nH]cc(CCN(C)C)c2c1`, the Potency result in the experiment with CP269, in the experiment with CP286, in the experiment with CP291, in the experiment on CP297, with CP305 and in the experiment with CP315 was “inactive” in each case. For the same molecule, the Potency entry in the experiment on CP325, in the experiment with CP329, in the experiment on DFO2036, in the experiment on DIV14, in the experiment with DIV17 and with DIV30 was “inactive” each time. Moreover, the Potency result in the experiment on Dd2, with ECU, in the experiment on FAB9, with GB4, in the experiment with HB3 and in the experiment on ICS was “inactive” each time. Also, the Potency result in the experiment with JCK is “inactive”.
Regarding `CC1=NN(c2ccccc2)C(=O)C1`, the Potency entry with CP269, in the experiment with CP286, in the experiment on CP291, in the experiment with CP297, with CP305 and in the experiment on CP315 was “inactive” throughout. Further, the Potency result with CP325, in the experiment on CP329, in the experiment on CP335, in the experiment on DFO2036, in the experiment on DIV14 and in the experiment on DIV17 was “inactive” each time. Moreover, the Potency result with DIV30, in the experiment with Dd2, in the experiment on ECU, in the experiment on FAB9, in the experiment with GB4 and in the experiment with HB3 was “inactive” in each case. Also, in the experiment with JCK, the Potency result is “inactive”.
On to `C[C@@H](NCCCc1cccc(C(F)(F)F)c1)c1cccc2ccccc12`, for which the Potency in the experiment with CP269 was 10.7 µM (active); in the experiment with CP286 it was 11.2 µM (active); with CP291, 10.7 µM (active); with CP297, 13.5 µM (active); with CP305 it was 13.5 µM (active); with CP325 it was 15.1 µM (active). Further, the Potency was 11.2 µM (active) in the experiment on DFO2036; 6.01 µM (active) with DIV14; 5.36 µM (active) in the experiment with DIV17; 7.57 µM (active) in the experiment on DIV30; 5.01 µM (active) in the experiment on Dd2; 3.16 µM (active) with ECU. Further, the Potency is 12 µM (active) with GB4, 12.6 µM (active) in the experiment with HB3 and 1.78 µM (active) in the experiment on ICS. Moreover, the Potency entry in the experiment with FAB9 was “inactive”.
For the molecule `CC[C@H](NC(C)C)[C@H](O)c1ccc(O)c2[nH]c(=O)ccc12`, the Potency result with CP269, with CP286, in the experiment on CP291, in the experiment on CP297, in the experiment on CP305 and in the experiment on CP315 was “inactive” each time. Further, the Potency result with CP325, in the experiment on CP329, with CP335, with DFO2036, with DIV14 and with DIV17 was “inactive” each time. The Potency entry in the experiment on Dd2, in the experiment with ECU, in the experiment on FAB9, in the experiment with GB4, with HB3 and in the experiment with ICS was “inactive” in each case. Besides, in the experiment with JCK, the Potency entry was “inactive”.
`Cc1ccnc2c1NC(=O)c1cccnc1N2C1CC1`: the Potency entry in the experiment with CP269, in the experiment on CP286, in the experiment on CP291, in the experiment with CP297, in the experiment on CP305 and in the experiment on CP315 was “inactive” each time. For the same molecule, the Potency result in the experiment on CP325, in the experiment on CP329, with CP335, with DFO2036, with DIV14 and in the experiment on DIV17 was “inactive” in each case. Also, the Potency entry with DIV30, with Dd2, in the experiment on ECU, with FAB9, with GB4 and in the experiment on HB3 was “inactive” throughout. Besides, the Potency result in the experiment with ICS and with JCK was “inactive” throughout.
For the molecule `COc1cc(NS(=O)(=O)c2ccc(N)cc2)nc(OC)n1`, the Potency result with CP269, in the experiment on CP286, in the experiment on CP291, with CP297, in the experiment on CP305 and in the experiment on CP315 was “inactive” throughout. Besides, the Potency entry in the experiment on CP325, in the experiment with CP329, with CP335, in the experiment with DFO2036, in the experiment on DIV14 and with DIV17 was “inactive” in each case. The Potency entry in the experiment with DIV30, in the experiment with Dd2, in the experiment on ECU, in the experiment with FAB9, in the experiment on GB4 and with HB3 was “inactive” each time. Besides, in the experiment on JCK, the Potency result is “inactive”.
Regarding `CC(C)(C#N)c1cc(Cn2cncn2)cc(C(C)(C)C#N)c1`, the Potency entry in the experiment with CP269, in the experiment on CP286, in the experiment on CP291, in the experiment on CP297, in the experiment on CP305 and in the experiment on CP315 was “inactive” each time. For the same molecule, the Potency result in the experiment with CP325, in the experiment with CP329, in the experiment with DFO2036, in the experiment with DIV14, in the experiment with DIV17 and with DIV30 was “inactive” throughout. Moreover, the Potency entry with Dd2, in the experiment with ECU, in the experiment on FAB9, with GB4, with HB3 and in the experiment with ICS was “inactive” each time. For the same molecule, in the experiment on JCK, the Potency entry was “inactive”.
